# Results from PubChem BioAssay AID1347150 (National Center for Advancing Translational Sciences (NCATS), 2019).
# Results filed as inconclusive are left out. The source made the active and inactive calls. Calls follow the shape of the dose curve; as a rule, active = well fitted curve in the direction sought with a large enough effect; inconclusive = small, poorly fitted or top-dose-only effect, or another doubt; inactive = no such curve, though single readings can be large or run the other way.
# Tested on: Zika virus NS2B-NS3 protease (linked)
# Assay: Optimization screen NINDS AMC qHTS for Zika virus inhibitors: Linked NS2B-NS3 protease assay
# Settings: recombinant linked NS2B-NS3 protease, AMC fluorogenic substrate; series mostly up to 52.5 µM
# Source text: Avindra Nath, Ph.D., National Institute of Neurological Disorders and Stroke (NINDS), Bethesda, MD
# Radhakrishnan Padmanabhan, Ph.D., Georgetown University (GU), Washington D.C.
# Zika Virus causes congenital defects, including microcephaly and is associated with Guillain-Barre syndrome, eningoencephalitis and myelitis in infected adult. […] Using a target-based approach, we hope to establish a screening paradigm to uncover novel, cell-active NS2B-NS3 protease (Zika Virus) specific inhibitors from NCATS' collection of small molecules using qHTS.
# Four assay panel was created to identify potential Zika Virus inhibitors. Namely, (1) GU unlinked NS2B-NS3 AMC tagged protease qHTS, (2) GU unlinked NS2B-NS3 Rhodamine tagged protease qHTS, (3) NINDS linked NS2B-NS3 AMC tagged protease qHTS, (4) NINDS linked NS2B-NS3 Rhodamine tagged protease qHTS. Active compounds were re-acquired and re-screened to confirm inhibition. Inhibitors were further screened against various confirmatory and counterscreens in dose response format.
# Early Translation Branch (ETB)
# National Center for Advancing Translational Sciences (NCATS), Rockville, MD
# National Institute of Health (NIH), Bethesda, Maryland
# For the linked assay, Nath lab (NINDS) provided the purified linked NS2B-NS3 protease which is consists of hydrophilic domain of NS2B linked to the NS3 protease domain by a flexible (-GGGGSGGGG-) linker. Control compound aprotinin is obtained from Thermo Scientific (#78432; Waltham, Massachusetts). NS2B-NS3 AMC substrate (Bz-Nle-Lys-Arg-Arg-AMC; Nle-KRR-AMC) purchased from Bachem (#I-1995; Torrance, CA). Ac-VKTGKR-AMC purchased from Genscript or Bachem, Ac-FAAGKR-AMC purchased from Genscript, Ac-GLVKRR-AMC purchased from Genscript, Ac-LKKR-AMC purchased from Genscript.
# NINDS AMC linked NS2B-NS3 protease qHTS protocol:
# Briefly, 3 microL of Zika virus linked NS2B-NS3 protease (1 nM for linked final concentration), in assay buffer (10 mM Tris-HCl pH 8.0 with 0.01% Tween 20) was dispensed into a 1,536-well solid-bottom black plate (Greiner Bio One, Monroe, NC). Twenty-three nL of compounds (final concentration range 7.28 nM to 114 microM) or control Aprotinin (final concentration range 3.47 nM to 114 microM) were transferred via Wako Pin-tool (Wako Automation, Richmond, VA). Samples were incubated (room temperature, protected from light) for 15 minutes followed by a 1 microL AMC substrate addition of (final concentration of 10 microM; Km = 18.3 µM). Plates were then read immediately on a ViewLux High-throughput CCD imager (PerkinElmer, Waltham, MA) equipped with standard UV fluorescence optics (340(30) nm excitation, 450(20) nm emission) then incubated (room temperature, protected from light) for 15 minutes (~20% conversion). The change in fluorescence intensity over the 15-minute reaction period was normalized against no-inhibitor and no-enzyme controls and the resulting percent inhibition data were fitted to a 4-parameter Hill equation. Aprotinin was used as the intraplate control.
row,Structure (SMILES),outcome
1,CC(C)=CCN1CC[C@@]2(C)c3cc(O)ccc3C[C@@H]1[C@@H]2C,inactive
2,C[C@@H]1[C@@H]2Cc3ccc(O)cc3[C@@]1(C)CCN2CCc1ccccc1,inactive
3,CC[C@H](C)[C@H]1O[C@]2(C=C[C@@H]1C)C[C@@H]1C[C@@H](C/C=C(\C)[C@@H](O[C@H]3C[C@H](OC)[C@@H](O[C@H]4C[C@H](OC)[C@@H](O)[C@H](C)O4)[C@H](C)O3)[C@@H](C)/C=C/C=C3\CO[C@@H]4[C@H](O)C(C)=C[C@@H](C(=O)O1)[C@]34O)O2,inactive
4,C=CCN1CCC2(C)c3cc(O)ccc3CC1C2C (stereo unspecified),inactive
5,C[C@H]1O[C@@H](O[C@H]2[C@@H](O)C[C@H](O[C@H]3[C@@H](O)C[C@H](O[C@H]4CC[C@@]5(C)[C@H](CC[C@@H]6[C@@H]5CC[C@]5(C)[C@@H](C7=CC(=O)OC7)CC[C@]65O)C4)O[C@@H]3C)O[C@@H]2C)C[C@H](O)[C@@H]1O,inactive
6,CC1OC(O[C@H]2C[C@@H](O)[C@]3(CO)[C@H]4[C@H](O)C[C@]5(C)[C@@H](C6=CC(=O)OC6)CC[C@]5(O)[C@@H]4CC[C@]3(O)C2)C(O)C(O)C1O (stereo partly specified),inactive
7,COC1C(O)C(C)O[C@@H](OC2CC[C@@]3(C)C4CC[C@]5(C)C(C6=CC(=O)OC6)CC[C@@]5(O)C4CC[C@@H]3C2)C1O (stereo partly specified),inactive
8,C[C@H]1O[C@@H](O[C@H]2[C@@H](O)C[C@H](O[C@H]3[C@@H](O)C[C@H](O[C@H]4CC[C@]5(C)C6CC[C@]7(C)[C@@H](C8=CC(=O)OC8)CC[C@]7(O)C6CC[C@@H]5C4)O[C@@H]3C)O[C@@H]2C)C[C@H](O)[C@@H]1O (stereo partly specified),inactive
9,CO[C@H]1[C@@H](O)CC(OC2[C@@H](O)CC(OC3[C@@H](O)C[C@H](OC4CC[C@@]5(C)C(CCC6C5CC(O)[C@]5(C)[C@H](C7=CC(=O)OC7)CCC65O)C4)O[C@@H]3C)O[C@@H]2C)O[C@@H]1C (stereo partly specified),inactive
10,C[C@@H]1[C@@H]2Cc3ccc(O)cc3[C@@]1(C)CCN2CC1CC1,inactive
11,CC(C)OC(=O)Nc1ccccc1,inactive
12,C[C@@H]1O[C@@H](O[C@H]2C[C@@H](O)[C@]3(CO)[C@H]4[C@H](O)C[C@]5(C)[C@@H](C6=CC(=O)OC6)CC[C@]5(O)[C@@H]4CC[C@]3(O)C2)[C@H](O)[C@H](O)[C@H]1O,inactive
13,CC1O[C@@H](O[C@@H]2C(O)C[C@H](O[C@@H]3C(O)C[C@@H](OC4CC[C@@]5(C)C6CC[C@]7(C)C(C8=CC(=O)OC8)CC[C@@]7(O)C6CC[C@@H]5C4)OC3C)OC2C)CC(O)[C@H]1O (stereo partly specified),inactive
14,C=CCN1CC[C@]23CCCCC2[C@H]1Cc1ccc(O)cc13 (stereo partly specified),inactive
15,C[C@H]1[C@H]2Cc3ccc(O)cc3[C@]1(C)CCN2CCc1ccccc1,inactive
16,C[C@@H]1O[C@@H](O[C@H]2C[C@@H](O)[C@]3(CO)C4C(CC[C@]3(O)C2)[C@@]2(O)CC[C@H](C3=CC(=O)OC3)[C@@]2(C)C[C@H]4O)[C@H](O)[C@H](O)[C@H]1O (stereo partly specified),inactive
17,CN1CC[C@@]23CCCC[C@@H]2[C@@H]1Cc1ccc(O)cc13,inactive
18,C[C@H]1O[C@@H](O[C@H]2[C@@H](O)C[C@@H](O[C@H]3[C@@H](O)C[C@H](O[C@H]4CC[C@@]5(C)[C@H](CC[C@@H]6[C@@H]5CC[C@]5(C)[C@@H](C7=CC(=O)OC7)CC[C@]65O)C4)O[C@@H]3C)O[C@@H]2C)C[C@H](O)[C@@H]1O,inactive
19,Cc1ccc2c(c1)[C@]13CCCC[C@@H]1[C@H](C2)N(C)CC3,inactive
20,CN1CC[C@@]23CCCCC2C1Cc1ccc(O)cc13 (stereo partly specified),inactive
21,C=CCN1CCC2(C)c3cc(O)ccc3C[C@H]1[C@H]2C,inactive
